mHTT-CaM PPI inh – mutant huntingtin-calmodulin interaction inhibitors – biochemical, AlphaScreen, primary screen; P42858; AlphaScreen His-mHTT/GST-CaM binding, luminescence; inhibition, % at 15 µM; 190,000 compounds, 3.6% hits; AID 1671202, 2021;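 also: 0% = both proteins with DMSO and 100% = one protein alone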
Pf apPOL block – Pf-apPOL inhibitors, biochemical, fluorescence; Plasmodium falciparum apicoplast DNA polymerase (apPOL); Recombinant Pf-apPOL, molecular beacon fluorescence, 1.5 h; inhibition, % at 10 µM; 210,000 compounds, 0.25% hits; AID 1794808, 2022
* hit, by the source's call; x = no result given; ! = a repeat was not active. The list is not random: actives were taken first. Their share in the collection is about 3.6%. Rule as the data show it: active = inhibition above about 50%; inactive = the rest.

SMILES | mHTT-CaM PPI inh | Pf apPOL block
COc1cc(CN2CCCCCC2)cc(I)c1O | -6 | -1
COc1cccc2c1OC1(CCCCC1)N1N=C(c3ccc(C)o3)CC21 (centres undefined) | 80* | -17
c1ccc(-c2nc(-c3ccc4c(c3)sc3ccccc34)c(-c3ccccc3)[nH]2)cc1 | 55* | x
COc1ccc(C2=C/C(=C3/c4ccccc4-c4ncccc43)C(=O)O2)c(OC)c1 | 22 | -5
Cc1ccc(NC(NC(=O)c2cccc([N+](=O)[O-])c2)C(Cl)(Cl)Cl)c(C)c1 (centres undefined) | 62* | -2
O=C(Cc1nc(-c2ccccn2)n[nH]1)Nc1ccc(F)c(F)c1 | 86* | -14
COc1ccc(CNC(=O)c2ccc3[nH]c4c(c3c2)CN(C(C)=O)CC4)c(OC)c1 | 51* | -3
O=C1Nc2ccc(Br)cc2/C1=C/c1ccc(O)c(O)c1 | 96* | 2
Cc1ccc(CNC(=O)N2CC3CCCN3c3ccccc32)cc1 (centres undefined) | 57* | -3
CC(C)(C)CC(C)(C)N=C1Nc2ccc(Cl)cc2NC12C[C@H]1CCC(=O)N3CC[C@@H](C2)[C@@H]13 (some centres undefined) | 95* | -3
O=[N+]([O-])c1cccc2ccc(Nc3ccccn3)nc12 | 14 | 3
COc1ccccc1C=C1Oc2c(ccc3c2CN(Cc2cccnc2)CO3)C1=O | 42 | -28
Cc1ccc(Cc2c(C)nc3nc(SCC(=O)NCc4cccs4)nn3c2C)cc1 | -2 | -8
CCc1nn(-c2ccc(OC)cc2)c(CC)c1C(=O)N1CCOCC1 | 1 | 0
COc1ccc(C2C3=C(CCCC3=O)Nc3nc(-c4cccc(Cl)c4)nn32)cc1OC (centres undefined) | 18 | -6
Cc1nc(Cn2cccc2C(=O)Nc2cccc(F)c2)no1 | 5 | 5
CN1C2=NCCN2C(=O)c2cc(Cl)ccc21 | x | -5
COc1cccc(CN2CCCCC2c2nc(C(C)C)no2)c1 (centres undefined) | -42 | -7
O=C(Nc1cccc(O)c1)c1nn2c(C(F)(F)F)cc(-c3ccco3)nc2c1Br | 61* | 7
O=C(CSc1ccc(-c2ccccn2)nn1)Nc1nc2ccccc2s1 | 89* | -1
Cc1ccc(Cl)cc1N=Cc1nc(-c2ccc(Br)cc2)oc1O | 1 | 19
Cc1ccc2n1CCN(C(=O)Nc1ccc(F)c(Cl)c1)C2C(C)C (centres undefined) | 62* | -8
Cc1ccc(C(=O)N2CCCn3nc(-c4ccc(Cl)cc4)cc3C2)s1 | 71* | 3
CCS(=O)(=O)c1ccc(-c2nnc(NC(=O)C3CCCN(S(C)(=O)=O)C3)o2)cc1 (centres undefined) | -1 | -1
O=C(Cc1ccccc1F)N1CCC(COc2ccccc2C(=O)N2CCCCC2)CC1 | 1 | 71*
SMILES | mHTT-CaM PPI inh | Pf apPOL block
O=[N+]([O-])c1ccc(SC2=NCCS2)c([N+](=O)[O-])c1 | x | -1
Cc1cc(O)c(C(C)(C)C)cc1S(=O)c1cc(C(C)(C)C)c(O)cc1C | 68* | x
COc1ccc(CC(=O)Nc2c3c(nn2-c2ccc(OC)cc2)CSC3)cc1 | 31 | -1
COc1cc(OC)c(C2SCCN2S(=O)(=O)c2ccc(Cl)cc2)cc1OC (centres undefined) | 32 | -4
Cc1ccccc1-c1ccc(CN2C(C(C)C)C(=O)N(Cc3cn(CCC4OCCO4)nn3)CCS2(=O)=O)cc1 (centres undefined) | 71* | -5
CCOc1ccc(C2=C/C(=C/c3ccc4c(c3)OCO4)C(=O)O2)cc1 | 4 | 16
COCCN=C1Nc2ccccc2NC12CCCN(C(=O)c1ccncc1)C2 (centres undefined) | -2 | -3
CCN(CC)c1ccc(/C=C2\C(=O)c3ccc(C(=O)O)cc3C2=O)cc1 | 62* | 1
COc1cc(C=Nc2ccc(O)c(-c3nc4ccccc4s3)c2)ccc1O | 79* | 2
COc1cc(/C=C2\Sc3ccccc3C2=O)c(Br)cc1O | 34 | -9
O=C(c1nn2c(C(F)(F)F)cc(-c3ccc(Cl)cc3)nc2c1Cl)N1CCOCC1 | -6 | -1
COc1ccc([C@H]2C[C@H](O)[C@@H](n3cc(-c4ccc(F)cc4)nn3)CN2CC2CCCCC2)cc1 | 69* | 1
CCC(CC)NC(=O)C1CCc2sc(C(=O)N3CCOCC3)cc2C1 (centres undefined) | -2 | -7
O=C1OC(c2cccc(Cl)c2)=N/C1=C\c1ccccc1 | 5 | 7
CNc1ccc(C(=O)N2CCOC(COc3ccc4c(c3)CCCC4)C2)cc1 (centres undefined) | 52* | -7
CCc1ccc(OCC(=O)NC2CCCC2)cc1 | -9 | -2
O=C(CC1CCN(S(=O)(=O)c2ccc(Cl)s2)CC1)NC1CCCC1 | -6 | 2
CCOc1ccc(N2C(=O)C3Sc4[nH]c(=O)sc4C(c4ccccc4)C3C2=O)cc1 (centres undefined) | 25 | -3
CCc1ccc(C(Nc2ccccn2)c2ccc3cccnc3c2O)cc1 (centres undefined) | 97* | -2
O=C(NCC#CCN1CCc2ccccc2C1)c1cc2ccccc2[nH]1 | 28 | -6
O=C(CS(=O)(=O)c1cn(Cc2cccc(F)c2)c2ccccc12)Nc1ccc(F)cc1 | -13 | 2
O=C(Cc1ccccc1)Nc1c2c(nc3c1CCC3)CCCC2 | 13 | -2
COc1cccc(-n2nc(C(=O)Nc3cnc4ccccc4c3)c3ccccc3c2=O)c1 | 0 | -4
Nc1nonc1-c1nc2ccccc2n1N | 35 | -11
CCOc1ccc(CN2C(=O)CCC2(C)C(=O)NCCc2ccc(OC)c(OC)c2)cc1OC (centres undefined) | 6 | 5
SMILES | mHTT-CaM PPI inh | Pf apPOL block
CSc1ccc(C=Nc2ccccn2)cc1 | 0 | x
COc1cc(-c2nc(-c3ccsc3)c(-c3ccccc3)[nH]2)cc(OC)c1O | 87* | -7
O=S(=O)(c1cc(Cl)ccc1Cl)n1nnc2ccccc21 | 57* | 0
CCOc1ccc(C2=NC3(CCN(CC)CC3)NC(c3cccc(OCC)c3O)C2)cc1 (centres undefined) | 13 | 4
C=C[C@H](CC(C)C)N(Cc1ccccc1)S(=O)(=O)N(Cc1ccc(OC)cc1)[C@H](C=C)CC(C)C | -16 | -1
CC1CCN(S(=O)(=O)c2ccc3[nH]c(=O)cc(C(=O)NCc4ccccn4)c3c2)CC1 | -12 | -6
CCCn1ncc(N2CCC(C(=O)N(C)Cc3cn(C)nc3C)CC2)cc1=O | -1 | -9
Cn1c(=O)n(Cc2ccc(Cl)c(Cl)c2)c2ccccc21 | 78* | -5
O=C(Cc1nc(-c2cccnc2)n[nH]1)Nc1ccc(F)cc1 | -3 | -1

Screens deposited in PubChem BioAssay by University of Kansas High Throughput Screening Laboratory.
